HP1b binding inh: blocks HP1-beta chromodomain binding to methylated histone tails. AlphaScreen HP1-beta / biotin-H3K9me3 peptide binding. Potency, µM (doses to about 114 µM), for the others: at the highest dose activity change, negative = inhibition, usual class: inhibitors. 390,000 compounds, 0.56% hits; note: nearly all actives have a fitted effect of over 70% in size
Target sequence (P83916 whole entry, looked up): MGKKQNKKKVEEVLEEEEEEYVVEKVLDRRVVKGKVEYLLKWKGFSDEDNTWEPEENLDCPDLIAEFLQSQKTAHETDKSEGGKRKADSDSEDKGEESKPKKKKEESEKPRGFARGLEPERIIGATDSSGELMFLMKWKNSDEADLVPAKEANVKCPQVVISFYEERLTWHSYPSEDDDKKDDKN
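HP1-beta protein (50 nM final) preincubated 30 min at room temperature with biotinylated H3(1-18)K9me3 peptide (50 nM) in PBS pH 7.4, 0.01% Tween-20, then compound added for 30 min. AlphaScreen streptavidin donor/nickel chelate acceptor beads (10 ug/mL final), 30 min dark, luminescence read.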
JMJD2A Tudor: blocks the human JMJD2A Tudor domain; O75164; AlphaScreen JMJD2A-Tudor / H3K4me3 peptide binding; Potency, µM (highest dose often 114 µM), for the others: at the top dose activity change, negative = inhibition, hits mostly inhibitors; 390,000 compounds, 4.4% hits; note: % is set by controls: 0 for no effect and ±100 for the full control effect; nearly all actives have a fitted effect of over 50% in size
G9a block: blocks human histone lysine methyltransferase G9a | Q96KQ7 | G9a H3K9 monomethylation, AlphaScreen, 2 h | Potency, µM (top dose mostly 102 µM), inactives show at the highest dose activity, negative = inhibition, hits mostly inhibitors | 350,000 compounds, 8.8% hits; note: % is set by controls: 0 for no effect and ±100 for the full control effect; nearly all actives have a fitted effect of over 75% in size
Target sequence (Q96KQ7 913-1193 limits assumed): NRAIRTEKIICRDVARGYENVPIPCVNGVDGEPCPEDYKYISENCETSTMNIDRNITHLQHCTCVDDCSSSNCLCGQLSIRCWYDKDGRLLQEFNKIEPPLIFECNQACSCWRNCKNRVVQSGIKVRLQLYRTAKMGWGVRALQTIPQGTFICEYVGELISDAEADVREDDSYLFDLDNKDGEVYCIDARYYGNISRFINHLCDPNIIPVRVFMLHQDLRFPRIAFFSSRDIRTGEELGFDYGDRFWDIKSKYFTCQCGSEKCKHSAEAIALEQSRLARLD
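Enzyme 20 nM + cpd, 15 min RT; add b-H3K9 pep 500 nM / SAM 20 uM; 2 h RT; anti-H3K9me1 Ab 0.5 ug/mL + SA donor / anti-rabbit acceptor beads 20 ug/mL each, 10 min; AlphaScreen read.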
BAZ2B block: inhibitors of human BAZ2B bromodomain; AID 504333; Potency, µM (series often up to 114 µM), for inactives: top-dose activity change, negative = inhibition, most hits filed as inhibitors; AlphaScreen BAZ2B-H3K14Ac peptide displacement; Q9UIF8; 360,000 compounds, 4.4% hits; note: % is set by controls: 0 for no effect and ±100 for the full control effect; nearly all actives have a fitted effect of over 60% in size
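Inhibition is scored as reduced AlphaScreen emission. The BAZ2B/b-H3(5-23)K14Ac complex (50 nM each) in PBS pH 7.4, 0.01% Tween-20 meets compound (up to 110 uM) for 30 min at RT before bead addition.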
Sfp inh: Sfp phosphopantetheinyl transferase inhibition; Q9F4F7; Biochemical Sfp PPTase activity, qHTS; Potency, µM, for the others: largest response in the series, negative = inhibition, most hits filed as inhibitors; 310,000 compounds, 3.5% hits;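 note: the enzyme is Sfp with the accession as filed and its product quenches rhodamine fluorescence; 0% = enzyme reaction without inhibitor and -100% = no enzyme wells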
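Compounds were incubated with enzyme (final 15 nM) for 15 min at room temperature before substrate addition started the reaction. Fluorescence at 525 nm excitation, 598 nm emission was recorded immediately and after 30 minutes.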
An asterisk follows results filed as active; u = inconclusive; x = not tested or not shown; [ ] = another dose, or the depositor's remark. Shown are actives, neighbours in structure and some others; about 12% of the full set was active somewhere. Calls come from the whole dose curve; as a rule, active = well fitted curve in the direction sought with a large enough effect; inconclusive = small, poorly fitted or top-dose-only effect, or another doubt; inactive = no such curve, though single readings can be large; an effect the other way counts as inactive or inconclusive. Potency is the fitted concentration of half-maximal effect.

SMILES | HP1b binding inh | JMJD2A Tudor | G9a block | BAZ2B block | Sfp inh
CCn1c(SCC(=O)N/N=C/C=C\c2ccco2)nc2ccccc21 | -11.1% | u | 15.8µM* | 44.7µM* | 10µM*
O=C(N/N=C/c1cc(O)ccc1Br)c1cccnc1 | 42.0% | 44.7µM* | x | 7.08µM* | 23.7%
CCN(CCCNC(=O)COc1cc(=O)n(C)c2ccccc12)c1cccc(C)c1 | -1.4% | u | 35.5µM* | 50.1µM* | 7.6%
COC(=O)[C@@H](Cc1ccc(O)cc1)NC(=O)[C@H]1CCC(=O)N1C(=O)OCc1ccccc1 | 29.3% | -1.4% | 5.7%[12.7 µM] | 0.9% | 0.9%
COc1ccccc1CCNC(=O)c1ccc2c(c1)c(C)c(C)n2Cc1ccc(Cl)cc1 | 25.9% | u | -23.2%[59 µM] | -19.9% | x
COc1ccc(-n2cccc2/C=C/[N+](=O)[O-])cc1 | 44.7µM* | 44.7µM* | 39.8µM* | 35.5µM* | u
O=C(CSc1nnc(-c2cccnc2)s1)Nc1ccc(C(=O)O)cc1 | 16.2% | -24.5% | 14.1µM* | -11.9% | -18.3%
CCOC(=O)C1=C(c2ccccc2)NC(N)=NC1c1ccc(OCc2ccc(Cl)cc2)c(OC)c1 (configuration not stated) | -17.0%[57 µM] | u | -44.4%[59 µM] | u | 31.6µM*
CCOc1cc(C=NN2CCCCCC2)ccc1O | u | 50.1µM* | x | x | x
COCCCNC(=O)C[C@H]1C[C@H](C(=O)N2CCOCC2)[C@@]2(CCC3CCCC3)c3[nH]c4cc(-c5ccco5)ccc4c3CCN2C1=O | u | 79.4µM* | x | x | x
O=c1c2ccccc2n2c(-c3ccc(Cl)cc3)nnc2n1CCc1ccccc1 | 61.6% | -15.2% | -6.9%[59 µM] | 20.4% | x
Cc1ccnc(SCC(=O)c2cccs2)n1 | 35.3% | -8.3% | 35.5µM* | -4.4% | -15.9%
O=c1c(Cl)c(O)c2cccc3c4ccccc4n1c23 | 6.3% | -26.1% | 44.7µM* | -27.5% | 14.1µM*
CC(C)(COP(=O)(O)OP(=O)(O)OC[C@H]1O[C@@H](n2cnc3c(N)ncnc32)[C@H](O)[C@@H]1OP(=O)(O)O)C(O)C(=O)NCCC(=O)NCCS (some centres not stated) | x | x | -30.1%[12.7 µM] | x | 39.8µM*
O=c1cc(CN2CCN(c3ccccc3)CC2)nc2scc(-c3ccccc3)n12 | 4.0% | -32.6% | -43.6% | u | -31.4%
Cc1cc(C)c(NC(=S)N2CCN(c3ccc([N+](=O)[O-])cn3)CC2)cc1C | 18.2% | -11.3% | 21.5% | -8.3% | 1.8%
COc1ccc(NC(=O)N2CCC(n3c(C)nc4cccnc43)CC2)cc1OC | 24.9% | -1.0% | 6.8%[59 µM] | -9.2% | x
CN(C(=O)COC(=O)COc1ccc2ccccc2c1)c1c(N)n(Cc2ccccc2)c(=O)[nH]c1=O | 22.1% | -19.3% | -36.7%[12.7 µM] | 4.8% | x
O=C(O)CC(NCc1ccco1)C(=O)OCC1CCCO1 (configuration not stated) | 17.2% | u | 7.94µM* | 50.1µM* | -0.1%
C/C(=N\NC(=O)c1ccc(F)cc1)c1ccc(N2CCOCC2)cc1 | 23.3% | -13.3% | 39.8% | -17.1% | 14.4%
COc1ccc(-c2cc(C(=O)Nc3c(C(=O)c4ccc(C)cc4)oc4ccccc34)no2)cc1 | 13.9% | -6.6% | -0.3%[59 µM] | 0.9% | x
O=C(Nc1ccc(F)cc1)c1cc(-c2ccccn2)nc2c(Cl)cccc12 | 25.2% | 8.9% | x | -1.3% | -1.1%
O=C1SC(Nc2ccccc2)C(=O)N1c1ccccc1 (configuration not stated) | 25.2% | -11.6% | x | x | x
Cc1ccccc1OCC(=O)OCC(=O)c1c[nH]c2ccccc12 | 27.7% | -13.2% | 1.9%[59 µM] | -1.8% | x
O=C(Cc1ccc(Br)cc1)N/N=C/c1cccnc1 | 16.7% | -7.1% | 40.2% | -1.8% | 10.4%
SMILES | HP1b binding inh | JMJD2A Tudor | G9a block | BAZ2B block | Sfp inh
O=C(Nc1nnc(SCc2ccccc2)s1)C1=COCCO1 | 28.3% | -11.0% | -9.3% | 10.0% | x
O=C(CSc1nc2ccccc2[nH]1)Nc1ccc(F)c(F)c1 | 11.3% | -16.6% | 1.1%[59 µM] | 8.5% | -3.3%
O=C(c1cccc(S(=O)(=O)NCc2ccccc2)c1)N1CCN(c2ccccc2Cl)CC1 | 23.1% | -19.5% | x | x | x
CC1CCN(c2ccc(C(=O)Nc3ccc4c(c3)OCO4)cc2[N+](=O)[O-])CC1 | u | u | u | u | 11.8%
Cc1ccc(S(=O)(=O)N2CCOC2CNC(=O)C(=O)NCc2ccc3c(c2)OCO3)cc1 (configuration not stated) | 29.1% | -4.1% | 20.7% | -18.3% | 2.9%
O=C(Cc1ccc(Br)cc1)N1CCCCCC1 | 38.8% | -4.1% | 6.7%[12.7 µM] | 4.0% | 16.7%
O=[N+]([O-])c1ccccc1S(=O)(=O)N1CCN(C2CCN(Cc3ccccc3)CC2)CC1 | u | 0.708µM* | -29.0% | -28.2% | -1.6%
COc1cc2c(cc1OC)-c1nnnn1C(C)(C)C2 | 38.5% | -2.6% | -0.6%[59 µM] | -1.1% | -3.3%
CC(=O)Nc1nc(SCc2ccc(Cl)cc2Cl)n[nH]1 | 37.0% | -18.9% | -0.3%[59 µM] | -20.3% | 11.4%
COc1ccc(C)cc1NC(=O)CSc1nc(=O)n(Cc2ccco2)c2c1CCC2 | 10.2% | -25.3% | -44.7%[59 µM] | -36.5% | x
O=C1CCCC/C=C\C[C@H](CC(=O)N(CCO)Cc2ccccc2)C(=O)NCCO1 | 3.5% | -13.9% | x | x | x
CCOC(=O)CSC1=C(C#N)C(c2ccccc2C)C2=C(CCCC2=O)N1 (configuration not stated) | 68.0% | 6.1% | u | -20.8% | 14.1µM*
Cc1ccc(/C=C/C(=O)N2CC(C)CC(C)C2)o1 (configuration not stated) | u | 50.1µM* | 8.91µM* | -35.0% | 15.8µM*
CCOC(=O)c1noc2ncnc(Nc3ccc(C)c(F)c3)c12 | 56.6% | -16.3% | 3.8%[59 µM] | -0.4% | x
Nc1nc2c(F)c(F)c(F)cc2s1 | 3.2% | -13.6% | 17.8µM* | -1.9% | u
CN(C(=O)C1CCCC1)C1CCS(=O)(=O)C1 (configuration not stated) | 10.9% | -9.0% | -14.6% | 7.2% | x
CCN(c1ccc(NC(=O)CCNC(=O)c2ccco2)cc1)C(C)C | -8.3% | -33.8% | 5.01µM* | -30.0% | -3.9%
O=c1[nH]c2ccc(NC(=S)Nc3ccc(Cl)cc3)cc2[nH]1 | -10.4% | -17.2% | -1.9%[59 µM] | 8.3% | 3.3%
O=C(N/N=C1/C[C@@H](O)[C@@H](O)[C@@H]2[C@@H]3C(=O)N(C4CCCCC4)C(=O)[C@H]3CC[C@H]12)OCc1ccccc1 | x | x | x | x | 9.4%
CCOC(=O)c1cc2nc(-c3ccccc3)cc(C)n2n1 | 57.3% | 16.6% | 44.7µM* | 8.4% | 6.0%
CCc1ccc(Nc2n[n+](-c3ccccc3)c(-c3ccc(SC)cc3)s2)cc1 | 27.5% | u | 44.7µM* | u | 5.6%
CC(C)(C)c1ccc(S(=O)(=O)NCc2ccccn2)cc1 | 15.5% | -19.4% | 14.9%[12.7 µM] | -24.1% | 13.4%
